Test results from PubChem BioAssay.
“And” between values parts separate entries of the source, which are not always exact repeats. Equal entries are not always repeated.

Experiments:
[1] = test system: Human papillomavirus type 1a protein E7 (residues 44-93); assay: HPV1a E7 fragment binders on microarrays, primary screen, biochemical, small-molecule microarray, residues 44-93, 635 nm fluorescence (AID 1108); conditions: small-molecule microarray binding, fluorescence 635 nm; higher = more signal;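 also: E7 fragment applied at 1 µg/mL in TBST for 1 h at 4 C; score combines spot fluorescence with its signal to noise ratio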
[2] = modulators of HCV replicon luciferase signal, primary screen, HCV replication inhibitor project, Huh7 cells, luciferase reporter (AID 1109); conditions: 48 h, higher = more signal;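 also: huh7 hepatoma cells harbouring a luciferase neomycin HCV replicon reporter; luciferase luminescence as measure of HCV replicon replication; test concentration not given here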
[3] = biological target: Left-right determination factor 2 (Homo sapiens) (UniProt O00292); assay: LEFTY2 binders on small-molecule microarrays, primary screen, biochemical, small-molecule microarray, 635 nm fluorescence scan (AID 1110); conditions: LEFTY2 binding, higher = more signal
[4] = biological target: Calmodulin-1 (Homo sapiens) (UniProt P0DP23); assay: CALM1 binders on microarrays, EGTA buffer, profiling panel, biochemical, small-molecule microarray, Cy5-labelled CALM1 (AID 1111); conditions: Cy5-CALM1 binding fluorescence, higher = more signal;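 also: labelled calmodulin applied in Tris saline Tween buffer holding calcium plus EGTA and DTT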
[5] = biological target: Calmodulin-1 (Homo sapiens) (UniProt P0DP23); assay: calcium-bound CALM1 binders on microarrays, profiling panel, artefact control for SMM control-protein annotation, biochemical, small-molecule microarray, Cy5-labelled CALM1, plus calcium (AID 1112); conditions: Cy5-CALM1 binding fluorescence, higher = more signal;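 also: score merges spot fluorescence with signal to noise from triplicate slides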
[6] = small-molecule microarray binders of probe aWnt5a, primary screen, biochemical, biotinylated probe, 635/667 nm fluorescence (AID 1113); conditions: higher = more signal;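 also: score merges 667 nm fluorescence intensity with signal-to-noise per printed feature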
[7] = small-molecule microarray binders of probe aShh, primary screen, biochemical, biotinylated probe, 635/667 nm fluorescence (AID 1114); conditions: higher = more signal;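 also: probe is biotin-labelled aShh protein from a stem cell growth factor screen; measures binding of labelled protein to compounds printed on the slide; score merges feature fluorescence at 667 nm with signal-to-noise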
[8] = small-molecule microarray binders of probe aNog, primary screen, biochemical, biotinylated probe, 635/667 nm fluorescence (AID 1115); conditions: higher = more signal;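 also: probe is biotinylated aNog protein used at 0.15 µg/mL for 1 h at 4 C; z-score combines 667 nm fluorescence of each spot with its signal to noise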
[9] = biological target: Torsin-1A-interacting protein 1 (Homo sapiens) (UniProt Q5JTV8); assay: LAP1 binders from COS7 cell lysate, primary screen, small-molecule microarray, 635/667 nm fluorescence (AID 1116); conditions: COS7-hLAP1 lysate binding, 635 nm fluorescence, higher = more signal
[10] = biological target: Alpha-bungarotoxin (Bungarus multicinctus) (UniProt P60615); assay: alpha-bungarotoxin binders on microarray, profiling panel, artefact control for SMM control protein annotation, biochemical, small-molecule microarray, Alexa647 label, 635/667 nm fluorescence (AID 1117); conditions: alpha-BTX-A647 binding fluorescence, higher = more signal
Chain of Alpha-bungarotoxin (Bungarus multicinctus) (P60615 whole entry, looked up): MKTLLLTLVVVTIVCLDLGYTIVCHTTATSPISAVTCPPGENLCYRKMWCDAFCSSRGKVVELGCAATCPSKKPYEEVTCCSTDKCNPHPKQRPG

Chain of Left-right determination factor 2 (Homo sapiens) (O00292 whole entry, looked up): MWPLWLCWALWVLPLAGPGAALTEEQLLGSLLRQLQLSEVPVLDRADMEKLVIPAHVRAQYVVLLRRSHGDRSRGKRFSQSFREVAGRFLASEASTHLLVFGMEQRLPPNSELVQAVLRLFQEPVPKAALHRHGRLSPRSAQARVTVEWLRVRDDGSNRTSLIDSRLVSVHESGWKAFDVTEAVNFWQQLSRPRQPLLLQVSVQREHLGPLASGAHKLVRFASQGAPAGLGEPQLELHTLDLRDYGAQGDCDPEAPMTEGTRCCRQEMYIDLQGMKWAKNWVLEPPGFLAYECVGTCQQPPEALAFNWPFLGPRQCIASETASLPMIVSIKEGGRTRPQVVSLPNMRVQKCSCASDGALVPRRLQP
Chain of Torsin-1A-interacting protein 1 (Homo sapiens) (Q5JTV8 whole entry, looked up): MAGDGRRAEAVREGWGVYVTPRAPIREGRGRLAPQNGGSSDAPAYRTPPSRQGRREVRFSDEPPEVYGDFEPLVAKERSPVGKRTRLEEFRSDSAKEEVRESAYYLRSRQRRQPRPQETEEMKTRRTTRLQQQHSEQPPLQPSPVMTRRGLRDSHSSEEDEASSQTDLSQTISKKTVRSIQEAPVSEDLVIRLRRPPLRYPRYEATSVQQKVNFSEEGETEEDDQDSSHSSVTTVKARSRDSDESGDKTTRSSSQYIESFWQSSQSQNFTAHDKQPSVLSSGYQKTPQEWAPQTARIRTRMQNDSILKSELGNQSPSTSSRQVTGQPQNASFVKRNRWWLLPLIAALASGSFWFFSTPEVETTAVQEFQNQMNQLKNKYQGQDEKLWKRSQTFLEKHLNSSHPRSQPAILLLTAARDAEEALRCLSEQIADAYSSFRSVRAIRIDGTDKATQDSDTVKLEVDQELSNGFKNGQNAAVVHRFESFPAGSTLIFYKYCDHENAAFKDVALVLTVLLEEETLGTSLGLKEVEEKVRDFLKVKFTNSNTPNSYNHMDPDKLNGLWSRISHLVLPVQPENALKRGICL

Structure (SMILES)	composite z-score [1]	z-score [2]	composite z-score [3]	composite z-score [4]	composite z-score [5]	composite z-score [6]	composite z-score [7]	composite z-score [8]	composite z-score [9]	composite z-score [10]
C=CC[C@H](O)c1ccc(OCCO)cc1	-0.664 and -3.44	-0.921 and 0.924	-0.774 and -0.827	-1.14 and -0.814	0.237 and 0.234	-0.176 and -0.139	-0.221 and -0.288	-0.0144 and 0.419	-0.24 and -1.3	2.4 and -0.101
O=c1n(-c2ccccc2)c(=O)n2n1CC[C@@H]1C(=NOC[C@@H](O)COCc3ccco3)[C@H]3O[C@H]3[C@@H](O)[C@@H]12	0.334 and -1.78	0.273 and -3.95	0.549 and 0.474	-0.288 and -0.601	-1.31 and -0.958	-0.0659 and -0.0276	-0.367 and -0.0035	-0.261 and -0.0733	0.721 and 0.223	0.719 and 0.0807
CN1C(=O)C2CC=C([C@H]3Oc4ccccc4S(=O)(=O)N4CCC[C@@H]34)CC2C1=O (stereo not given in full)	-1.21 and -1.99	-0.539 and -0.95	-0.356 and 0.11	-0.931 and -0.686	-0.803 and -0.798	-0.1 and -0.0125	-0.0553 and -0.0146	-0.172 and -0.324	0.0203 and 0.0568	0.0847 and -0.814
COc1ccc(COC(=O)NN=C2C[C@@H](O)[C@@H](O)[C@@H]3[C@@H]4C(=O)N(C(C)(C)C)C(=O)[C@@H]4CC[C@H]23)cc1	1.01	-0.167	0.0311	-0.0989	-0.143	-0.1	0.0469	-0.242	0.677	0.7
CCOC(=O)[C@H](CC(C)C)NC(=O)CCC1CC(OC(=O)NCc2cccc3ccccc23)CC2(CCCC(COC(=O)NCc3ccccc3)O2)O1 (stereo not given in full)	-0.931	-0.132	-0.0479	-0.195	-0.559	-0.152	-0.282	-0.0029	-0.61	-0.274
C[C@@]1([C@@H](NC(=O)Cc2ccccc2)c2ccc(-c3ccccc3)cc2)C[C@H]1C1CCCCC1	0.208 and 0.778 and 1.16	-2.39 and -1.33 and -0.271	-0.109 and -0.069 and 0.118	1.7 and 1.95 and 1.63	1.26 and 1.28 and 0.753	0.631 and 1.04 and 0	2.22 and 2.04 and -0.493	0.292 and 1.37 and 1.17	-0.288 and -0.307 and 0.775	1 and 0.582 and 1.93
COC(=O)[C@@]1(Cc2ccccc2)[C@H]2c3cc(C(=O)N(C)C)n(C[C@H](O)CO)c3C[C@H]2CN1C(=O)c1ccccc1	1.13 and -0.569	-0.38 and -0.668	-0.724 and 0.396	0.205 and 2.39	0.696 and 0.624	-0.0346 and 0.0297	1.03 and 0.0469	0.373 and 1.04	2.36 and 1.1	-0.33 and 0.13
C=CCN(CCCCC)C(=O)C1N(CCCCCCO)C(=O)C2C(C(=O)O)C3C=CC21O3 (stereo not given)	-0.37 and -0.151	-0.415 and -0.545	-0.978 and -2.49	-1.53 and -0.747	-0.155 and 0.379	-0.256 and -0.258	-0.0626 and -0.156	-0.0784 and -0.208	0.257 and -1.03	-1.31 and -1.22
CO[C@@H]1COC(=O)CC=C[C@H](C)[C@@H](NS(=O)(=O)c2ccc(C)cc2)COC(=O)CC=C[C@@H]1C	0.494 and -1.3	-1.06 and -1.76	0.687 and 0.845	-0.653 and -0.748	-1.02 and -1.12	-0.101 and -0.126	0.0121 and -0.156	-0.23 and -0.289	0.149 and 0.483	1.15 and -0.0808
C=CCN(Cc1ccccc1)C(=O)C(c1cccs1)N(C(=O)/C=C\C(=O)O)c1c(Cl)cccc1CO (stereo not given)	-1.63 and -2.43	-0.68 and -0.803	-0.682 and -3.86	-0.374 and -0.222	0.58 and 0.911	-0.12 and -0.298	-0.212 and -0.366	-0.153 and 0.103	-1.51 and -0.936	-0.974 and -2.03
CC(C)C(=O)N[C@@H]1CCCN1C(=O)C=Cc1ccccc1	0.734	-1.05	0.85	0.0331	-1.12	-0.0704	-0.138	0.173	0.587	0.289
C=CCN(CCCC)C(=O)C1N(CCCCCCO)C(=O)C2C(C(=O)O)C3C=CC21O3 (stereo not given)	-0.498 and -0.27	0.227 and -0.883	-3.06 and -3.09	-0.494 and -0.605	0.169 and 0.392	-0.184 and -0.226	0.0048 and -0.138	-0.349 and -0.318	-0.423 and 0.349	-1.1 and -1.81
C=CCN(C(=O)C1N(c2c(Cl)cccc2CO)C(=O)C2C(C(=O)O)C3C=CC21O3)c1ccc(OC)cc1 (stereo not given)	-0.716 and -1.82	-1.14 and -0.0856	-2.79 and -1.79	-0.746 and -0.798	-0.0974 and 0.407	-0.355 and -0.242	-0.487 and -0.336	-0.218 and -0.24	-0.809 and -0.822	-0.64 and -2.45
CC(C)OC(=O)C=C1C[C@@H](c2cccc(C(F)(F)F)c2)O[C@@H](c2cccc(C(F)(F)F)c2)O1	1.34 and 0.979	-1.55 and -2.35	-0.906 and -0.656	1.21 and 0.297	0.831 and 0.224	0.0433 and -0.218	0.04 and -0.162	0.509 and 0.655	1.03 and 0.0622	0.613 and 0.269
C#CCN1C(/C=C/c2ccccc2)C(=O)OC[C@H]1c1ccccc1 (stereo not given in full)	0.267 and 0.514	-1 and -2.09	0.673 and 0.247	-0.451 and -0.295	-0.545 and -0.383	-0.0033 and -0.0607	0.0328 and -0.138	-0.115 and -0.385	0.341 and -0.35	0.348 and -0.144
CCC[C@@H]1C[C@@]1(CCC)[C@@H](NC(=O)c1ccc(-c2ccccc2)cc1)c1cccc(Cl)c1	-0.802 and 0.457	-2.13 and -2.05	-0.307 and -0.135	-1.57 and 0.535	-1.45 and 0.215	0.874 and 0.103	2.27 and -0.138	2.75 and 0.507	0.415 and 0.868	-0.899 and -0.0107
CCOC(=O)[C@@H]1CC2O[C@]23C[C@@H]1C(=O)N1CCC[C@@H]1[C@H]3O[Si](C)(C)C(C)(C)C (stereo not given in full)	-1.22 and -0.182	-0.417 and -0.4	-0.125 and 0.446	-0.46 and -0.641	-0.748 and -0.252	-0.251 and -0.124	-0.299 and -0.197	-0.321 and -0.134	-0.826 and -0.136	0.102 and -0.667
CCN1C(=O)[C@H]2[C@H]3[C@H](O)[C@H](O)CC(=NOC)[C@@H]3CC[C@H]2C1=O	-0.524	0.964	0.256	-0.472	-0.266	-0.147	0.13	-0.122	0.262	0.178
CCCNC(=O)OC[C@H]1O[C@H](CCON=C(C)CCC(=O)OC[C@H]2O[C@H](C#Cc3ccccc3)C=C[C@@H]2Oc2ccc(C)cc2)C=C[C@@H]1Oc1ccc(OC)cc1	-1.27	-0.564	0.272	-0.309	-0.465	-0.258	-0.174	-0.332	-0.492	0.0642
C=CCN(C(=O)C(c1cccs1)N(C(=O)/C=C\C(=O)O)c1c(Cl)cccc1CO)c1ccc(OC)cc1 (stereo not given)	-0.523 and -0.539	-0.16 and -0.604	-2.96 and -1.51	-0.0794 and -0.107	1.06 and 0.804	-0.285 and -0.096	-0.0011 and 0.173	0.709 and -0.0216	1.81 and -0.188	-1.73 and -0.053
COc1ccc(O[C@H]2C=C[C@@H](c3ccccc3)O[C@@H]2COC(=O)CCC(C)=NO[C@H](C)c2cn([C@H](CO)Cc3ccccc3)nn2)cc1	-0.0009 and -0.0146	-1.99 and -2.59	0.195 and 0.439	-0.223 and -0.233	-0.232 and -0.239	-0.132 and 0.205	-0.0553 and -0.129	-0.0827 and 0.96	0.14 and 0.392	0.211 and 0.231
C[C@@H]1CN2[C@@H](CC[C@@H](C)[C@@H]2c2ccc(Br)cc2)C(=O)O1	-0.561 and -0.15	-0.67 and 1.5	0.57 and 0.0106	-0.235 and -0.676	-0.535 and 0.1	-0.148 and -0.206	-0.59 and -0.428	0.0014 and -0.287	-0.0307 and -0.0763	-0.209 and 0.0857
COC(=O)C1=C(C)N(Cc2ccccc2)C2=C3C(=O)CCC[C@@H]3[C@@](O)(C(=O)OC)C(=O)N2[C@@H]1c1ccccc1	-0.0225 and -0.0706	-0.571 and -2.09	0.278 and 0.372	-0.255 and -0.674	-0.361 and -0.0671	-0.144 and -0.0185	-0.182 and 0.187	-0.424 and 0.0775	0.617 and 0.179	0.187 and -0.503
C=CCN(C(=O)C(c1cccs1)N(C(=O)/C=C\C(=O)O)c1c(Cl)cccc1CO)C(C)(C)C (stereo not given)	-1.05 and -0.821	-0.814 and -1.62	-4.4 and -3.37	-1.1 and -0.796	0.802 and 0.271	-0.304 and -0.202	-0.0769 and -0.138	-0.263 and -0.036	-1.05 and -1.62	-1.29 and -1.31
C[C@@H](c1ccccc1)N1C(=O)[C@H]2[C@H]3[C@H](O)[C@H](O)CC(=O)[C@@H]3CC[C@H]2C1=O	0.189	0.265	0.574	0.377	-0.241	-0.119	0.163	-0.387	0.49	-0.0104
C=CCN(CCCCC)C(=O)C1N(c2c(Cl)cccc2CO)C(=O)C2C(C(=O)O)C3C=CC21O3 (stereo not given)	-0.495 and -1.04	-1.62 and -0.992	-1.3 and -3.32	-0.522 and -1.03	0.639 and 0.545	-0.292 and -0.23	-0.214 and -0.262	0.0029 and 0.0473	0.443 and -0.697	-1.91 and -1.04
